Screens deposited in PubChem by National Center for Advancing Translational Sciences (NCATS).
Shown are actives, neighbours in structure and some others; about 5.3% of the full set was active somewhere.
Six1-Eya2 blk: qHTS Assay for Inhibitors of the Six1/Eya2 Interaction; AlphaScreen GST-Six1/His-Eya2 binding, biochemical; active compounds read low; activity change, % (concentration not given with the values); 360,000 compounds, 0.56% hits; AID 651725, 2012; in the data active = activity change below about -65%; inconclusive = mostly about -30% to -63%; also: % is scaled to controls: 0 for no effect and ±100 for the full control effect
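AlphaScreen luminescence read after one hour at 37 °C in darkness. Pin-transferred compounds met GST-Six1 and His-Eya2 protein (5X stock 250 nM/500 nM) plus glutathione donor and Ni-chelate acceptor beads (5X, 50 ug/mL).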
JMJD2A Tudor inh: qHTS Assay for Inhibitors of JMJD2A-Tudor Domain; Lysine-specific demethylase 4A (Homo sapiens), O75164; AlphaScreen JMJD2A-Tudor / H3K4me3 peptide binding; Potency, µM (top dose mostly 114 µM), without a hit: at the highest dose activity change, negative = inhibition, most hits filed as inhibitors; 390,000 compounds, 4.4% hits; AID 504339, 2011; also: potency is read from the fitted curve at half-maximal effect; % is scaled to controls: 0 for no effect and ±100 for the full control effect; nearly all actives have a fitted effect of over 50% in size
TDP1 block: qHTS Assay for Inhibitors of Tyrosyl-DNA Phosphodiesterase (TDP1) | Tyrosyl-DNA phosphodiesterase 1 (Homo sapiens), Q9NUW8 | recombinant TDP1, AlphaScreen DNA substrate cleavage | Potency, µM (top dose mostly 130 µM), without a hit: top-dose activity change, negative = inhibition, actives largely listed as inhibitors | AID 485290, 2010 | 350,000 compounds, 0.28% hits; also: potency is read from the fitted curve at half-maximal effect; % is scaled to controls: 0 for no effect and ±100 for the full control effect; nearly all actives have a fitted effect of over 40% in size
Target sequence (Q9NUW8 whole entry, looked up): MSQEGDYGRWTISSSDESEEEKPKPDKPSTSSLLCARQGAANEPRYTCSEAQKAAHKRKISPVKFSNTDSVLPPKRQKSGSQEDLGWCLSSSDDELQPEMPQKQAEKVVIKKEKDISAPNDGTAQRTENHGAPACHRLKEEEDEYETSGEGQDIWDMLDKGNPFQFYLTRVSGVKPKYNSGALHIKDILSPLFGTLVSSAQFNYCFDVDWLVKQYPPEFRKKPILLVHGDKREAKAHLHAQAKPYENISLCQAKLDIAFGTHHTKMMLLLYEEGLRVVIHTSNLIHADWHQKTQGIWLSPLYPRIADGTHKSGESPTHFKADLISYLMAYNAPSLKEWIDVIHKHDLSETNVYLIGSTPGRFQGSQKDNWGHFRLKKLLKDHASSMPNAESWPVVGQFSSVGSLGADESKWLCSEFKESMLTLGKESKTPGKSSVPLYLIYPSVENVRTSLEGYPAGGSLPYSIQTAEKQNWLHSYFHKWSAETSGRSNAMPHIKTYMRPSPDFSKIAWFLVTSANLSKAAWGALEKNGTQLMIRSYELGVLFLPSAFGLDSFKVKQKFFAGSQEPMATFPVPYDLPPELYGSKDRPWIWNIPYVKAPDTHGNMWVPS
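E. coli-derived human Tdp1, 1 nM final. Cpd preinc 15 min RT; substrate 15 nM final, 5 min RT; AS bead mix 10 ug/ml final, 10 min RT. Signal loss = tyrosine-FITC cleavage. No-enzyme wells = max signal.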
CtBP-E1A inh: qHTS Assay for Inhibitors of the CtBP/E1A Interaction; CtBP / adenovirus E1A interaction (AlphaScreen); AlphaScreen GST-E1A/His-CtBP binding, 1536-well; active compounds read low; activity change, % (concentration not given with the values); 340,000 compounds, 0.49% hits; in the data active = activity change below about -65%; inconclusive = mostly about -30% to -63%; also: % is scaled to controls: 0 for no effect and ±100 for the full control effect
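Homogeneous bead-based format: GST-tagged E1A captured on glutathione donor beads, His-tagged CtBP on nickel acceptor beads; compounds precede bead addition by 2 h at 37 °C.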
BAZ2B inh: qHTS Assay for Inhibitors of BAZ2B | AlphaScreen BAZ2B-H3K14Ac peptide displacement | AID 504333, 2011 | 360,000 compounds, 4.4% hits | Bromodomain adjacent to zinc finger domain protein 2B (Homo sapiens), Q9UIF8 | Potency, µM (series often up to 114 µM), for inactives: at the top dose activity change, negative = inhibition, usual class: inhibitors; also: potency is read from the fitted curve at half-maximal effect; % is scaled to controls: 0 for no effect and ±100 for the full control effect; nearly all actives have a fitted effect of over 60% in size
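Multi-concentration screen (max 110 uM) measuring displacement of acetylated histone H3 peptide from BAZ2B by AlphaScreen, using 50 nM protein, 50 nM peptide and 10 ug/mL streptavidin donor plus Ni-chelate acceptor beads.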
HP1b chromo inh: HTS for Inhibitors of HP1-beta Chromodomain Interactions with Methylated Histone Tails; Chromobox protein homolog 1 (Homo sapiens), P83916; AlphaScreen HP1-beta / biotin-H3K9me3 peptide binding; Potency, µM (top dose mostly 114 µM), inactives show top-dose activity change, negative = inhibition, hits mostly inhibitors; 390,000 compounds, 0.56% hits; AID 540317, 2011; also: potency is read from the fitted curve at half-maximal effect; nearly all actives have a fitted effect of over 70% in size
Target sequence (P83916 whole entry, looked up): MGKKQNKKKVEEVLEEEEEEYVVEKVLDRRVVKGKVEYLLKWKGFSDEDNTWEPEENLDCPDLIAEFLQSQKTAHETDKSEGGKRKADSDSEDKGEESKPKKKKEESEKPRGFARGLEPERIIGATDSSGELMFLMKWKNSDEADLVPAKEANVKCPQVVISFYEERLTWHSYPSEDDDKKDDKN
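HP1-beta protein (50 nM final) preincubated 30 min at room temperature with biotinylated H3(1-18)K9me3 peptide (50 nM) in PBS pH 7.4, 0.01% Tween-20, then compound added for 30 min. AlphaScreen streptavidin donor/nickel chelate acceptor beads (10 ug/mL final), 30 min dark, luminescence read.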
Active calls of the source: *; ? = inconclusive; / = not tested or not shown; [ ] = remark or other dose. Unless noted, calls follow the shape of the dose curve; as a rule, active = well fitted inhibition curve with a large enough effect; inconclusive = small, poorly fitted or top-dose-only effect; inactive = no such curve, though single readings can be large or run the other way.

SMILES | Six1-Eya2 blk | JMJD2A Tudor inh | TDP1 block | CtBP-E1A inh | BAZ2B inh | HP1b chromo inh
Cc1ccc(-n2ncc3c2CC(C)(C)CC3NC(=O)CCc2cccnc2)cc1 (stereo unspecified) | 6.9 | -6.2% | 2.2% | 1.3 | -4.9% | 17.5%
Cc1nn(C)c(Oc2cccc(Cl)c2)c1C#N | -2.5 | 20µM* | 2.4% | / | 7.9% | 17.4%
CC(=O)C1=C(c2ccc(Br)cc2)C(=O)c2ccccc2C1=O | -24.9 | 22.4µM* | 13.2% | -9.0 | 25.1µM* | 25.1µM*
CCc1ccc2nc(N(CCN(C)C)C(=O)c3ccc4ncsc4c3)sc2c1 | ? | 50.1µM* | 10.1% | -19.0 | ? | ?
O=C(CSc1ncn(-c2ccccc2)n1)Nc1ccc2c(c1)OCO2 | -1.1 | 89.1µM* | 2.0% | 0.6 | -1.0% | 12.1%
O=C(O)CN1C(=O)/C(=C\c2cc([N+](=O)[O-])ccc2OCc2ccccc2Cl)SC1=S | -10.9 | 50.1µM* | -7.5% | -0.2 | 50.1µM* | ?
Cc1nc2sc(C(c3ccco3)N3CCN(C(c4ccccc4)c4ccccc4)CC3)c(O)n2n1 (stereo unspecified) | -4.5 | 50.1µM* | -7.2% | -17.2 | ? | -21.6%
S=c1[nH]nc(C2CCCCC2)n1/N=C/c1ccccc1Br | 3.5 | 17.8µM* | / | -6.1 | -38.6% | ?
O=C(O)CCc1ccc(-c2ccc(Cl)cc2)o1 | -1.5 | ? | 7.9% | 5.1 | -36.2% | -23.2%
COc1ccc(/C=N/NC(=O)c2cccnc2)cc1CN1CCCc2ccccc21 | -22.0 | 35.5µM* | 10.3% | 0.0 | 39.8µM* | 44.7µM*
O=C(Cc1ccc([N+](=O)[O-])cc1)N1CCCCCC1 | -1.0 | -10.5%[57.1 µM] | 8.1% | -21.1 | / | 31.0%
Cc1ccc(-c2nn(-c3cccc(F)c3)cc2CN(Cc2nccn2C)C(C)C)o1 | -19.1 | ? | / | -10.3 | ? | ?
Cc1cc(-c2ccccc2)nc2cc(C(=O)NCc3ccco3)nn12 | -2.5 | ? | -5.8% | -13.0 | 50.1µM* | -2.1%
Cc1cc(C)nc(SCC(=O)NN)n1 | 10.9 | -4.2% | 5.6% | -8.1 | 50.1µM* | 5.7%
Cc1oc(-c2cc(F)ccc2F)nc1CN1CCN(c2cnccn2)CC1 | -3.5 | -19.9% | 7.1% | 4.6 | 70.8µM* | 26.2%
COc1ccc(CNC(=O)CN2CCN(c3cccc(C)c3C)CC2)cc1 | 6.8 | -14.4% | / | 2.8 | -1.2% | 56.3%
O=C(CN1C(=O)CSc2ccc(S(=O)(=O)N3CCCC3)cc21)NCc1ccc(F)cc1Cl | / | -29.4% | 2.6% | / | -6.1% | 11.5%
Cc1nc2sc(C(c3ccco3)N3CCN(c4ccccc4)CC3)c(O)n2n1 (stereo unspecified) | -1.0 | -25.7% | 2.1% | 0.6 | -36.0% | 30.5%
O=c1cc(-c2ccsc2)oc2cc(-c3ccc4c(c3)OCO4)ccc12 | -3.0 | -35.0% | 7.08µM* | -0.1 | / | 79.1%
CCN1CCN(Cc2ccc(NC(=O)c3cc(NC(=O)C(=O)c4c[nH]c5ccccc45)cc(OC)c3)cc2C(F)(F)F)CC1 | -13.3 | 35.5µM* | 4.7% | -3.9 | 39.8µM* | ?
CN(CCOCCOc1ccc(F)cc1)Cc1ccccc1 | 2.0 | 12.6µM* | / | -26.2 | 79.4µM* | ?
COc1ccccc1/C=N/NC(=O)c1ccc(NC(=O)c2cccc([N+](=O)[O-])c2)cc1 | / | / | 2.7% | / | 7.7% | /
O=[N+]([O-])c1ccc(N2CCN(Cc3ccc(Br)o3)CC2)cc1 | -16.0 | 22.4µM* | / | -8.2 | 79.4µM* | ?
COc1ccc(CN2CCN(c3cccc(C)c3C)CC2)cc1OC | 6.6 | 7.4% | 3.0% | 4.9 | 56.2µM* | 16.7%
Cc1cc(C)c2sc(N(CCCN(C)C)C(=O)c3ccc(S(=O)(=O)N4CCc5ccccc5C4)cc3)nc2c1 | / | / | 6.0% | / | -19.9% | /
SMILES | Six1-Eya2 blk | JMJD2A Tudor inh | TDP1 block | CtBP-E1A inh | BAZ2B inh | HP1b chromo inh
CCCCCCN1C=CC=C/C1=C\C=C(C#N)C#N | -18.6 | ? | 7.0% | -23.1 | 35.5µM* | -31.4%
OC(CNCc1ccncc1)c1ccccc1 (stereo unspecified) | -1.9 | ? | / | -4.0 | 4.3% | -12.8%
CCn1nc(C)c(CNC(=O)c2ccc(OC3CCN(Cc4ccccn4)CC3)cc2)c1C | -10.4 | -9.7% | 2.6% | -4.7 | 79.4µM* | 11.3%
NC(=O)c1c(NC(=O)c2noc3c2CCCC3)sc2c1CCCC2 | / | 79.4µM* | -4.5% | / | -5.3% | ?
O=C(CCC(=O)Nc1ccc(F)cc1)N/N=C/c1ccncc1 | -17.5 | 3.55µM* | 1.2% | -15.3 | / | 3.6%
Cc1ccc(Cl)c(OCCCN(C)Cc2ccccc2)c1 | 8.8 | 1.12µM* | 5.8% | 9.2 | 31.6µM* | 44.7µM*
Cc1cc(N=Nc2ccc(C)c(N=Nc3cc(C)c(N)cc3N)c2)c(N)cc1N | ? | 50.1µM* | / | / | 39.8µM* | ?
COc1ccc(C(=O)NCCc2c[nH]c3ccccc23)cc1OC | -0.7 | -18.9% | / | -7.3 | -34.0% | 34.5%
Cn1c(SCC(=O)N2CCCc3ccccc32)ncc(C(=O)Nc2ccccc2)c1=O | / | 0.0% | 2.6% | / | 3.1% | 57.1%
O=C(CC1N=C2c3ccccc3N=C(SCc3ccccc3F)N2C1=O)NCCc1ccccc1 (stereo unspecified) | / | -21.3% | 3.4% | / | -1.4% | 38.1%
COc1cc(C(=S)N2CCOCC2)cc(OC)c1OC(=O)Cc1ccc(F)cc1 | -8.0 | 79.4µM* | -5.6% | 1.5 | ? | ?
COc1ccc(OC)c(CN2CCN(S(=O)(=O)c3ccccc3)CC2)c1 | 1.4 | 20µM* | 2.3% | -0.7 | ? | ?
